CYP2C9 inhib: human CYP2C9 inhibition; P11712; CYP2C9 Supersomes, luciferin-H conversion, luminescence; inhibition, % at 5 µM; 96,000 tested, 20% active;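 active = blocking of liver enzyme CYP2C9 beyond about 50% at 5 µM, limit read from the data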
sEH inh: soluble epoxide hydrolase (human) inhibition. recombinant human sEH enzymatic activity assay. AID 707. inhibition, % at 2 µM. 91,000 tested, 0.34% active. P34913; in the data active = inhibition above about 80%
Target sequence (P34913 whole entry, looked up): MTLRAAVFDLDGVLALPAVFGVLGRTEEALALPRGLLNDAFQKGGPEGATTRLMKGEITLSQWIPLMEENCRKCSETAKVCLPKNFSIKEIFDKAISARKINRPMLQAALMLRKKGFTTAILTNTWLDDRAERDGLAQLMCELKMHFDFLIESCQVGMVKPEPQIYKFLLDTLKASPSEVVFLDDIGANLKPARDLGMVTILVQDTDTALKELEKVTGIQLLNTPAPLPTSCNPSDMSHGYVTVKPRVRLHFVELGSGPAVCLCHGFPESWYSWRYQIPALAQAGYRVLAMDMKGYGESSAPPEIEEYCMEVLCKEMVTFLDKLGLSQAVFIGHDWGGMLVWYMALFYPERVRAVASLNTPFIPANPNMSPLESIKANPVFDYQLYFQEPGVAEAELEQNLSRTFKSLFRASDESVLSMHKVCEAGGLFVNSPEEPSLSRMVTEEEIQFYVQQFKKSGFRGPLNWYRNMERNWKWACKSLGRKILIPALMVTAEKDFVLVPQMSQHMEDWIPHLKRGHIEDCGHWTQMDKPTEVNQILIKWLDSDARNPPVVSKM
sEH act: activators of human soluble epoxide hydrolase | P34913 | purified human sEH enzymatic activity, activator screen | activation, % at 2 µM | 91,000 tested, 0.04% active; in the data active = activation above about 37%
CYP2C19 activ: cytochrome P450 2C19 (human) activation. recombinant CYP2C19, luciferin-H EGE luminescence; hits give high values; 0 = fully inhibited enzyme, 1 = untreated enzyme. activation factor at 5 µM. 96,000 tested, under 10 active;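 active = activation factor of at least 2 at 5 µM in the primary screen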;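 also: 0 = wells with 2.5 mM tranylcypromine and 1 = vehicle-only wells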
CYP2C9 activ: increases human cytochrome P450 2C9 activity | activation factor at 5 µM | recombinant CYP2C9, luciferin-H conversion, luminescence; hits give high values; factor 1 = untreated enzyme, 0 = blocked | AID 1024 | P11712 | 96,000 tested, 1.4% active;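 active = activation factor of 2 or more for CYP2C9 at a 5 µM dose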;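 also: 0 = sulfaphenazole-blocked wells and 1 = vehicle-only wells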
CYP2C19 inhib: blocks human cytochrome P450 2C19. P33261. CYP2C19 Supersomes, luciferin-H EGE luminescence, 30 min. inhibition, % at 5 µM. 96,000 tested, 21% active;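 active = CYP2C19 inhibition above a set limit at 5 µM in the primary screen, cut at about 50% in these data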;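 also: plate controls were negative control wells for no effect and 2.5 mM tranylcypromine positive control for full effect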
Starred values were filed as active, the others as inactive; · = not tested or not shown. Compounds with a hit are over-represented: about 27% of the library has one in this group of screens.

SMILES	CYP2C9 inhib	sEH inh	sEH act	CYP2C19 activ	CYP2C9 activ	CYP2C19 inhib
Cc1ccccc1C(=O)NNC(=O)c1ccc(F)cc1	-14.5	-8.3	5.3	0.4	1.1	61.8*
O=C(NCc1ccccc1)c1cccc(NC(=O)c2ccco2)c1	85.3*	5.0	-1.5	0.4	0.1	55.5*
COc1ccc(C(=O)NCC(=O)n2nc(C)cc2C)cc1OC	-95.5	-14.1	15.4	1.2	2*	-19.9
CCN(CC)C(=S)Sc1c(-c2ccccc2)c2cc(Cl)ccc2[nH]c1=O	7.6	11.3	-11.4	1.2	0.9	-15.5
Cc1cccc(NC(=O)Cn2c(=O)n(Cc3ccco3)c(=N)c3c4c(sc32)COC(C)(C)C4)c1	60.6*	·	·	0.4	0.4	58.7*
COCCn1c(SCC(=O)Nc2cccc(C)c2)nnc1C(C)C	-10.0	2.2	-0.7	0.3	1.1	68.1*
Cc1ccn2cc(CNC(=O)c3ccc(Br)o3)nc2c1	26.0	8.2	-8.9	0.6	0.7	35.1
CCOc1ccc(Cc2nc(-c3nonc3N)no2)cc1OCC	6.6	·	·	0.5	0.9	50.0*
COc1ccc(Cl)cc1NC(=O)CCN1CCN(C)CC1	-6.4	6.2	-6.0	1.1	1.1	-5.8
COc1ccc(C)cc1N(CC(N)=O)S(=O)(=O)c1ccc(C)cc1	54.1*	·	·	0.1	0.5	90.1*
CC(C)CNC(=O)C1C2C=CC(C2)C1C(=O)O (stereo not drawn)	-9.0	6.7	-5.2	1	1.1	-3.9
CCOC(=O)c1c(C)oc2ccc(NS(=O)(=O)c3ccc4c5c(cccc35)C(=O)N4)cc12	·	0.2	1.1	·	·	·
COc1cccc(C(C(=O)NC2CCCC2)N(Cc2ccccc2OC)C(=O)c2ccco2)c1 (stereo not drawn)	·	6.0	-6.3	·	·	·
O=C(CN1CCOCC1)n1c2ccccc2c2ccccc21	-19.3	1.3	-2.8	1	1.2	-1.2
C=CCn1c(NC(C)c2cc(Cl)ccc2O)nc2ccccc21 (stereo not drawn)	46.5	5.0	-2.9	0.3	0.5	67.6*
CCN(CC)c1nc(OC)nc(-n2nnc(C(C)=O)c2C)n1	-10.0	-16.4	16.0	1.1	1.1	-5.7
COc1ccc([N+](=O)[O-])cc1/C=N/NC(=O)/C(=C\c1cccs1)NC(=O)c1ccccc1	24.6	2.6	-3.7	0.6	0.8	37.9
O=S(=O)(/C=C/c1ccccc1)N1CCN(c2ccc(F)cc2)CC1	9.5	-7.2	8.5	0.8	0.9	20.5
O=[N+]([O-])c1ccc(Cl)c(/C=N/N2CCN(C3c4ccccc4-c4ccccc43)CC2)c1	-6.3	2.1	2.0	1	1.1	-1.1
Cc1csc2ncc(C(=O)N3CCCc4ccccc43)c(=O)n12	12.2	·	·	0.6	0.9	40.6
CCOc1cc(C2c3c(oc4cc(C)c(Cl)cc4c3=O)C(=O)N2Cc2ccco2)ccc1O (stereo not drawn)	13.7	12.3	-12.6	1.1	0.9	-5.0
O=C(c1cn(-c2ccccc2)nc1-c1cccs1)N1CCN(c2ccccn2)CC1	99.6*	-5.8	4.5	0	0	95.5*
Cc1ccc(C)c(S(=O)(=O)N2CCC(c3nc4c(nnn4Cc4ccc(F)cc4)c(=O)[nH]3)CC2)c1	94.2*	-7.3	9.0	0.5	0.1	48.7
COc1cc(S(=O)(=O)NC2CCCCC2C)ccc1Cl (stereo not drawn)	-81.9	3.6	-2.4	0	1.8	97.1*
O=C(c1ccc2c(c1)OCO2)N1CCCC(c2ccccc2)C1 (stereo not drawn)	8.4	1.1	2.4	0.1	0.9	87.4*
SMILES	CYP2C9 inhib	sEH inh	sEH act	CYP2C19 activ	CYP2C9 activ	CYP2C19 inhib
Cc1noc(C)c1C(=O)Nc1sc(C)c(C)c1C#N	62.0*	8.9	-5.6	0.9	0.4	9.5
Clc1ccccc1COc1ccccc1-c1nnco1	50.3*	-0.9	0.8	0.7	0.5	26.6
COc1cccc(C2C3=C(N=C4SCC(=O)N42)c2ccccc2CC3)c1OC (stereo not drawn)	60.1*	10.0	-8.5	0.1	0.4	87.0*
CNc1nc(-c2ccccc2)nnc1C(F)(F)F	-311.1	-7.5	5.3	0.8	4.1*	24.3
O=C1CN(S(=O)(=O)c2ccccc2)CC(=O)N1CCc1ccccc1	13.9	6.3	-8.3	0.8	0.9	16.8
Cc1cc(Br)ccc1SCC(=O)OCC(=O)N1CCN(C(=O)c2ccco2)CC1	61.3*	1.4	-2.6	0.3	0.4	66.3*
O=C(CCSCCC(=O)NCc1ccco1)NCc1ccco1	89.5*	·	·	0.8	0.1	16.4
O=C(CC1CC2CCC1C2)NCc1cccs1 (stereo not drawn)	18.8	21.7	-24.1	0.3	0.8	66.4*
COc1ccc(C(=O)N2CCN(c3cccc(Cl)c3)CC2)c(OC)c1	69.1*	0.9	-1.0	0.1	0.3	86.7*
CCOc1ccc2nc3c(cc2c1)CN(CCCO)C(=NCCOC)S3	82.7*	0.0	-2.3	0.3	0.2	67.1*
COCCN1C(=O)C(CC(=O)Nc2ccccc2)SC1=Nc1ccc(OC)cc1 (stereo not drawn)	81.2*	-0.8	-0.1	0.4	0.2	55.6*
N#Cc1nc(Cc2cccc3ccccc23)oc1NCc1ccco1	40.5	21.9	-20.6	0.6	0.6	43.1
COc1cccc(C(=O)N2CCN(C(=O)c3cccc(F)c3)CC2)c1	·	6.6	-6.0	·	·	·
O=C(c1ccccc1)N1CCN(Cc2ccccc2Br)CC1	75.8*	-0.8	3.5	0	0.2	97.9*
COCCn1nnnc1C(C(C)C)N(Cc1ccccc1)Cc1cc2cc(OC)ccc2[nH]c1=O (stereo not drawn)	83.7*	·	·	0.2	0.2	76.6*
O=C(CSc1nnc(Cc2ccccc2)o1)NC1CCCCC1	12.3	-23.8	21.9	0.5	0.9	52.3*
CCCC(=N)C1=C(O)CC(CC(C)SCC)CC1=O (stereo not drawn)	66.4*	·	·	0.2	0.3	82.5*
CNC(=O)c1[nH]cnc1C(=O)Nc1ccc(C)cc1	·	2.7	0.2	·	·	·
COc1cccc(/C=N/n2c(N)nc3ccccc32)c1OC	18.9	-0.6	-1.8	0.7	0.8	31.4
CC(=O)N(CC(=O)O)c1ccccc1C(=O)O	-6.3	-19.2	19.5	1.1	1.1	-5.7
COc1cc2c3nnc(-c4ccc(F)cc4)c-3cn(Cc3ccccc3)c2cc1OC	29.1	5.9	-6.8	1	0.7	3.0
COc1ccccc1C(c1nnnn1Cc1ccccc1)N1CCN(c2nc3ccccc3s2)CC1 (stereo not drawn)	55.6*	·	·	0.5	0.4	47.2
Cn1c(=O)c(C(=S)NC(=O)C2CC2)c(N)n(Cc2ccccc2)c1=O	29.6	-10.0	8.7	0.8	0.7	18.5
C/C(CCc1ccc2c(c1)OCO2)=N\N=C1\NC(=O)CC(C(=O)Nc2ccccc2)S1 (stereo not drawn)	67.8*	-1.2	0.7	0.8	0.3	22.1

Assay outcomes deposited in PubChem by several laboratories.
